# Measured values published in PubChem BioAssay (NCI).
# The panel holds about 83,000 compounds, 20% with a hit somewhere; the sample as a whole holds those more often.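 In brief: 96-well plates, 48 h treatment, single concentration, percent growth endpoint.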 Values without a mark were called inactive. Calls of active or inactive are those of the source. Rule for the calls: active = growth percent below 10; inactive = the rest.
# Legend:
# Assay in all cases: NCI-60 one-dose screen, 48 h (100 = growth as untreated, 0 = no growth, -100 = all killed)
# HCT-15 colon = settings: 10 µM unless noted
# HT29 colon = settings: 10 µM unless noted
# SNB-75 CNS = settings: 10 µM unless noted
# SNB-19 CNS = settings: 10 µM unless noted
# U251 CNS = settings: 10 µM unless noted
# PC-3 prostate = settings: 10 µM unless noted
# UACC-62 melanoma = settings: 10 µM unless noted
# LOX IMVI melanoma = settings: 10 µM
# SK-MEL-28 melanoma = settings: 10 µM unless noted
# SK-MEL-2 melanoma = settings: 10 µM unless noted
# EKVX NSCLC = settings: 10 µM unless noted
# SN12C renal = settings: 10 µM unless noted
# UO-31 renal = settings: 10 µM unless noted
# TK-10 renal = settings: 10 µM unless noted
# ACHN renal = settings: 10 µM unless noted
# CAKI-1 renal = settings: 10 µM unless noted
# A498 renal = settings: 10 µM unless noted
# CCRF-CEM leukemia = settings: 10 µM unless noted
# SK-MEL-5 melanoma = settings: 10 µM unless noted
# MOLT-4 leukemia = settings: 10 µM unless noted
Structure (SMILES),growth (HCT-15 colon),growth (HT29 colon),growth (SNB-75 CNS),growth (SNB-19 CNS),growth (U251 CNS),growth (PC-3 prostate),growth (UACC-62 melanoma),growth (LOX IMVI melanoma),growth (SK-MEL-28 melanoma),growth (SK-MEL-2 melanoma),growth (EKVX NSCLC),growth (SN12C renal),growth (UO-31 renal),growth (TK-10 renal),growth (ACHN renal),growth (CAKI-1 renal),growth (A498 renal),growth (CCRF-CEM leukemia),growth (SK-MEL-5 melanoma),growth (MOLT-4 leukemia)
COc1ccc(C(=O)/C=C/c2cccc(Br)c2)cc1S(N)(=O)=O,-69.7% (active),-56.4% (active),-17% (active),-42.8% (active),-98.4% (active),-34.6% (active),-55.8% (active),-91.7% (active),-55.6% (active),-26% (active),-68.4% (active),-79.2% (active),-91.8% (active),-91.8% (active),-95.2% (active),-79.9% (active),93.3%,–,–,–
O=C(NNc1nc2cc(C(F)(F)F)ccc2n2cccc12)c1cnccn1,-49.6% (active),2.58% (active),-69.4% (active),-56.6% (active),-95.5% (active),-54.8% (active),-41.1% (active),-67% (active),-36.8% (active),-73.1% (active),-83.2% (active),-59.9% (active),-64.6% (active),-91.8% (active),-97.5% (active),-87.6% (active),-92.7% (active),6.27% (active),–,–
S=C(Nc1ccc(OCc2nc3ccccc3[nH]2)cc1)NC1CCCCC1,106%,102%,99.1%,94%,97%,95.8%,77.6%,–,85.2%,123%,104%,87.8%,–,130%,101%,100%,150%,95%,92.3%,98.3%
C(=C\c1cc(/C=C/c2ccccc2)c2ccccc2n1)/c1ccccc1,29.2%,86%,115%,97.7%,62.3%,78.2%,93.4%,–,114%,122%,100%,76.8%,88.5%,–,107%,94.2%,132%,60.8%,81.7%,32.1%
N#Cc1c(-c2ccc(Br)cc2)nc2n[nH]c(-c3ccc(Br)cc3)c2c1-c1ccc(C(F)(F)F)cc1,5.75% (active),20.6%,-3.08% (active),20.5%,20.7%,14.5%,0.103% (active),–,49.5%,-37.7% (active),5.95% (active),19.2%,11.9%,–,13.1%,–,92.3%,13.9%,14.3%,4.06% (active)
CCN1C(=O)N(CC)C2NNC(Sc3c(C(=O)O)c4ccccc4n(C4CCCC4)c3=O)=NC21 (stereo unspecified),14.7%,0.444% (active),20.9%,38.8%,8.79% (active),36.3%,47.4%,–,54.8%,27%,45.7%,34.3%,–,80.1%,25.7%,27.5%,102%,24.8%,13.8%,24.1%
O=C1N/C(=N\c2nccs2)S/C1=C\C=C/c1ccccc1,28.1%,25.5%,83.5%,26.6%,8.95% (active),46.6%,-24% (active),28.3%,18%,37.7%,27.5%,39.2%,25.5%,34.5%,23.5%,35.1%,57.2%,–,–,–
CCOc1ccc(C(=O)NC(=S)Nc2ccc(S(N)(=O)=O)cc2)cc1,111% [100 µM],98.1% [100 µM],76.9% [100 µM],104% [100 µM],96.7% [100 µM],92.1% [100 µM],94.8% [100 µM],–,107% [100 µM],104% [100 µM],101% [100 µM],100% [100 µM],77.9% [100 µM],92.6% [100 µM],–,87.9% [100 µM],96.6% [100 µM],101% [100 µM],88.1% [100 µM],110% [100 µM]
